NPSR antag: antagonists of human neuropeptide S receptor cAMP signaling; Q6W5P4; CHO-NPSR cells, cAMP TR-FRET, antagonist mode; Potency, µM (highest dose often 38.3 µM), actives largely listed as inhibitors; hit rate 1% among 220,000; AID 1461; also: nearly all actives have a fitted effect of over 50% in size
Target sequence (Q6W5P4 whole entry, looked up): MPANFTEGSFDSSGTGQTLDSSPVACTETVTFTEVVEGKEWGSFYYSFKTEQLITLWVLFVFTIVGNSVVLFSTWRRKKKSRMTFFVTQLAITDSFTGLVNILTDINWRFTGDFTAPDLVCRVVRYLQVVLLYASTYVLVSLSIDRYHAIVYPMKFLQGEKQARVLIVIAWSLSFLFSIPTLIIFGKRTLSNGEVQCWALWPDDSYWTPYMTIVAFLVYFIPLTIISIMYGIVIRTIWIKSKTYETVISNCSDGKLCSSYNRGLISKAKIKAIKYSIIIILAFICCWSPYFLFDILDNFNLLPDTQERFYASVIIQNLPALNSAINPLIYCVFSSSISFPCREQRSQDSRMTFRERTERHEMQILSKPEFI
Gal4-VP16 FLuc: counter-screen for ROR gamma inhibitors: Gal4-VP16 reporter; Drosophila S2 Gal4-VP16 UAS-luciferase, luminescence, 20 h; Potency, µM (top dose mostly 53.6 µM), hits mostly inhibitors; hit rate 3.5% among 310,000; AID 2546;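 also: Gal4-VP16 expression switched on by copper sulfate through the metallothionein promoter; nearly all actives have a fitted effect of over 50% in size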
B2AR arrestin: recruits beta-arrestin to the human beta2-adrenergic receptor | P07550 | beta-arrestin recruitment to beta2AR, cell-based reporter | Potency, µM (doses to about 46.1 µM), hits mostly activators | hit rate 0.02% among 330,000 | AID 492947; also: nearly all actives have a fitted effect of over 65% in size
RORg inh: inhibitors of mouse ROR gamma transcriptional activity. Potency, µM (series often up to 53.6 µM), most hits filed as inhibitors. AID 2551. hit rate 5.4% among 310,000. Drosophila S2 Gal4-RORgamma UAS-luciferase reporter, 20 h. P51450; also: nearly all actives have a fitted effect of over 60% in size
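Stable Schneider cell line, Gal4 DNA-binding domain fused to ROR gamma, UAS-luciferase. Cmpd 1 hr RT → CuSO4 700 uM final → 20 hr RT → luciferase reagent 10 min → luminescence.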
Numbers stand for hits; . = inactive; ? = inconclusive; / = no result shown; [ ] = remark or other dose. The list is not random: actives were taken first. Their share in the collection is about 5.7%. Calls follow the shape of the dose curve; as a rule, active = well fitted curve in the direction sought with a large enough effect; inconclusive = small, poorly fitted or top-dose-only effect, or another doubt; inactive = no such curve, though single readings can be large; an effect the other way counts as inactive or inconclusive.

SMILES | NPSR antag | Gal4-VP16 FLuc | B2AR arrestin | RORg inh
c1c[nH]cn1 | / | . | / | .
COc1cccc(Cn2c(=O)c(-c3cn(C)c4ccccc34)nc3cnc(N4CCNCC4)nc32)c1 | / | ? | / | 20µM
O=c1[nH]c2cc3ccccc3cc2nc1C(F)(F)F | . | . | . | .
Cc1oc(-c2ccc(Cl)cc2)cc1C(=O)O | . | ? | . | 14µM
CCc1ccccc1NC(=S)N1N=CCC1c1ccccc1 (stereo not given) | . | 7.9µM | . | 3.2µM
Fc1ccc(NC(=S)N/N=C/c2cccc(Br)c2)c(F)c1 | . | 2.5µM | . | 0.71µM
Clc1ccc(-c2ccn[nH]2)cc1 | . | . | . | .
N/C(=N\N=C\c1ccc(Cl)cc1)N/N=C/c1ccc(Cl)cc1 | / | . | / | 14µM
CCc1cc(C(=O)N=Nc2c(O)[nH]c3c(Br)cc(Br)cc23)c2ccccc2n1 | . | . | . | ?
CCn1c(CNC(=O)COc2ccc(C(C)C)cc2)nnc1SCC(=O)Nc1ccccc1C(C)C | . | 20µM | . | .
COC(=O)[C@@H]1C[C@@]2(O)[C@@H](O)[C@@H](O)[C@@H](O)C[C@H]2N1Cc1ccc(C(C)(C)C)cc1 | / | . | / | .
O=C(O)CN(c1ccccc1)S(=O)(=O)c1cc(C(F)(F)F)cc(C(F)(F)F)c1 | . | . | . | .
NCCCCCc1nnc(SCc2cccc(Cl)c2)o1 | . | 2.8µM | . | 5.6µM
CC1(C)CO[C@@H](CC(=O)O)CN1 | / | . | / | .
CCCOc1ccc(NC(=O)C2CC(=O)N/C(=N/N=C(\C)CCc3ccc4c(c3)OCO4)S2)cc1 (stereo not given) | . | . | . | ?
CN1CCN(S(=O)(=O)c2ccc(NC(=S)NC(=O)c3ccccc3)cc2)CC1 | . | . | . | ?
Cc1nnc(NC(=O)c2ccc(S(=O)(=O)N3CC(C)CC(C)C3)cc2)o1 (stereo not given) | / | 1.4µM | . | 1.4µM
Cc1cc(CNC(=O)COC(=O)Cn2[nH]c(=O)c3ccccc3c2=O)cc(C)c1O | / | / | . | /
CCOC(=O)c1c(N)c2cc([N+](=O)[O-])ccc2n1C | .[7.67 µM] | . | . | .
Cc1ccc2nc(NC(=O)C3CCN(S(=O)(=O)c4cc([N+](=O)[O-])ccc4Cl)CC3)sc2c1 | . | ? | . | .
Cc1ccc(NC(=S)NCc2ccc3c(c2)cc(C)n3C)c(C)c1 | . | 13µM | . | 1µM
CCC(OC(=O)CN1C(=O)C(=O)c2ccccc21)C(=O)Nc1ccccc1OC (stereo not given) | / | . | . | .
CC(C)C(=O)NC(=S)Nc1c(Cl)ccc2nsnc12 | . | . | . | 13µM
CCC(=O)OCCNc1cc(Sc2nc3ccccc3[nH]2)c2nonc2c1[N+](=O)[O-] | ? | 4.5µM | . | 3.2µM
Cc1cc(C)nc(SCC(=O)Nc2ncccn2)n1 | . | . | . | .
SMILES | NPSR antag | Gal4-VP16 FLuc | B2AR arrestin | RORg inh
CC(=O)Nc1ccc(NC(=O)c2cccc(-c3cc4ccccc4oc3=O)c2)cc1 | . | . | . | ?
COc1ccccc1-c1nnc(Nc2nc3c(OC)cccc3s2)o1 | . | ? | . | 1.58µM
Cc1cc(C)n(-c2nc(SCC(=O)O)c3c4c(sc3n2)COC(C)(C)C4)n1 | . | ? | . | 7.1µM
O=C1C(=O)N(Cc2cccnc2)C(c2ccccn2)/C1=C(/O)c1ccccc1 (stereo not given) | . | . | . | 0.45µM
c1ccc2c(Nc3nc4c(s3)CCCC4)cccc2c1 | . | ? | . | 13µM
O=Nc1c(O)[nH]c2ccc(F)cc12 | . | . | . | .
CC(=O)n1cc(/C=N/NC(=O)c2ccccc2Cl)c2ccccc21 | / | . | . | .
Cc1cc(C)c(NC(=S)NC(NC(=O)c2ccccc2)C(Cl)(Cl)Cl)c(C)c1 (stereo not given) | . | ? | ? | 20µM
CCN(CC)c1ccc(C(=O)N/N=C(\C)c2ccc(O)cc2)cc1 | . | . | . | .
COc1ccc(O)c(/C=N\NC(=O)CCn2nnc3ccccc32)c1 | . | 2.8µM | . | 8.9µM
CC(C)(C)NC(=S)NC1CC1 | .[7.67 µM] | ? | . | 13µM
CCOc1ccc(C(=O)N/N=C(/C)C2C(=O)c3ccccc3C2=O)cc1 | . | 2.8µM | . | 1.1µM
Cc1c(C(=O)NC2CCOC2)oc2c(F)cccc12 (stereo not given) | / | ? | . | .
Cc1cc2n(n1)SC(Nc1cc(Cl)ccc1Cl)N2 (stereo not given) | . | 0.562µM | . | 0.501µM
O=C(c1ccccc1)c1c2c(cc3sc4ccccc4[n+]13)-c1cccc3cccc-2c13 | 10µM | 10µM | . | ?
CCc1ccccc1NC(=S)N(CCN(C)C)C(C)c1ccccn1 (stereo not given) | . | . | . | ?
Cc1ccc(-c2cc(C(=O)Nc3cc(C)ccc3C)[nH]n2)c(O)c1 | . | . | . | .
CS(=O)(=O)Nc1cccc(-c2ccc3ncnc(N4CCNCC4)c3c2)c1 | / | . | / | ?
O=c1c(C(c2ccccc2)c2c(O)sc3ccccc3c2=O)c(O)sc2ccccc12 | 10µM | . | . | .
Cc1onc(-c2ccccc2)c1C(=O)N/N=C/c1cc2c(cc1Cl)OCO2 | . | . | . | .
Cc1oc(-c2ccccc2)cc1C(=O)Nc1cccc(C(=O)O)c1 | . | . | . | .
S=C(Nc1ccccc1)N1CCCCCCC1 | . | . | . | ?
CCOC(=O)c1sc2nc(C)[nH]c(=S)c2c1C | . | 0.79µM | . | 0.56µM
Cc1cccc2cc(C#N)c(NCc3ccccc3)nc12 | . | 7.1µM | . | 5.6µM
O=C(Nc1nccs1)c1ccc(Cl)c(S(=O)(=O)N2CCOCC2)c1 | . | ? | . | 15.8µM
SMILES | NPSR antag | Gal4-VP16 FLuc | B2AR arrestin | RORg inh
Cc1ccc(C(=O)OCn2ncc(Cl)c(Cl)c2=O)cc1 | ? | . | . | .
Cc1noc(C)c1C(=O)N1CCC2(CCCN(c3ccncc3)C2)CC1 | / | . | / | .
CC(C)C(=O)NC(=S)N1CCc2ccccc21 | . | ? | . | 8.9µM
Cc1cccc(N2C(=S)NC3c4cc(Cl)ccc4OC2(C)C3C(=O)N(C)C)c1 (stereo not given) | . | . | . | ?
Cc1cc(C)nc(Nc2n[nH]c(COc3ccc(Cl)cc3)n2)n1 | . | . | . | .
CCN(CC)S(=O)(=O)c1ccc(NC(=S)NC(=O)C(C)C)cc1 | . | ? | . | 13µM
CCOC(=O)c1c(S(=O)(=O)N2CCN(c3ccc(C(C)=O)cc3)CC2)c(C)n(C)c1C | / | . | . | .
N#CC1=C(N)N2C(=C(C#N)C1c1cccc(Br)c1)Nc1ccccc12 (stereo not given) | . | 13µM | . | ?
COc1ccc(NC(=O)/C(C#N)=C/c2ccc(-c3ccc(Cl)c(C(=O)O)c3)o2)cc1 | / | ? | . | 11.2µM
O=C(COC(=O)c1ccc2c(c1[N+](=O)[O-])C(=O)c1ccccc1C2=O)NC1CC1 | . | 17.8µM | . | ?
COc1cc2c(cc1OC)C1O[C@](CCCCN3C(=O)c4ccccc4C3=O)(C2)Oc2c1c(=O)oc1ccccc21 | / | .[10 µM] | .[9.22 µM] | .[10 µM]
COc1cccc(NC(=S)N(CCCN2CCOCC2)C(C)c2cc3ccccc3o2)c1 (stereo not given) | . | ? | . | 11.2µM

Bioassay records as filed in PubChem BioAssay.
